For one test, the system named is SERPINA7 (gene 6906). The test can be described thus: CCTE_GLTED_hTBG: CCTE's human Thyroxine-binding Globulin (TBG) Inhibition Assay, Great Lakes Toxicology and Ecology Division (GLTED) Lab (AID 2284343; active = hit-call score of the fitted dose curve at least 0.9, where 1 is the maximum;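 also: active chemicals lower fluorescence versus DMSO baseline by displacing probe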). The essentials: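 hTBG + test chem, 2 h; ANSA probe displacement; fluorescence readout ex380/em475; DMSO = neg ctrl/baseline; cell-free.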
The subject of the next test is TTR (gene 7276). Kind of test: CCTE_GLTED_hTTR_0.125uM: CCTE's human Transthyretin (hTTR) Inhibition Assay, with 0.125uM TTR, Great Lakes Toxicology and Ecology Division (GLTED) Lab (AID 2284431).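 Also: hits lower the fluorescence signal relative to DMSO baseline.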 The essentials:
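Fluorescence (380 ex, 475 em) reported the ANSA probe remaining bound to 0.125uM human transthyretin. Chemicals were incubated with the protein for 2 hours; activity was scored as loss of signal against DMSO negative control.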

In test [1] the target is Retinoic acid receptor alpha (Homo sapiens) (UniProt P10276). The test can be described thus: NVS_NR_hRARa_Agonist: NovaScreen (NVS) Nuclear Receptor Binding Assay for human Retinoic Acid Alpha Receptor Agonism (RAR) (AID 2283361; active = hit-call score of the fitted dose curve at least 0.9, where 1 is the maximum). The essentials:
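Cell-free TR-FRET binding readout with extracted receptor protein, read 2 hours after dosing; gain-of-signal fitted relative to DMSO. Screened in duplicate at 25 uM, actives then run in concentration-response.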

The target in test [2] is rat Neonicotinoid receptor (NNR), Chrna7 (gene 25302) (UniProt Q05941). The test can be described thus: NVS_LGIC_rNNR_BungSens: NovaScreen (NVS) Ligand-Gated Ion Channel Assay for rat Neonicotinoid receptor (NNR) (AID 2283315; active = hit-call score of the fitted dose curve at least 0.9, where 1 is the maximum). The essentials:
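Radioligand displacement binding on rat cortical membranes, 2.5 h incubation, filtration and scintillation counting. Loss of specific binding fitted relative to DMSO.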

Test [3] deals with rat Monoamine Oxidase, MAO-A, Central (MAOAC), gene 29253. The test can be described thus: NVS_ENZ_rMAOAC: NovaScreen (NVS) Enzymatic Assay for rat Monoamine Oxidase, MAO-A, Central (MAOAC) (AID 2283243; active = hit-call score of the fitted dose curve at least 0.9, where 1 is the maximum;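 also: potency refers to inhibition seen as signal drop below DMSO baseline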). An outline of the steps:
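Steps: rat brain protein extract dosed with test chemical (25 uM, duplicate, primary); incubated 1.5 h; radiolabelled product separated from substrate and counted. Signal loss versus DMSO scored as inhibition.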

The target in test [4] is human Thyroid Receptor Alpha (TRa), THRA (gene 7067) (UniProt P10827). Kind of test: NVS_NR_hTRa_Antagonist: NovaScreen (NVS) Nuclear Receptor Binding Assay for human Thyroid Receptor Alpha Antagonism (TRa) (AID 2283362; active = hit-call score of the fitted dose curve at least 0.9, where 1 is the maximum). An outline of the steps: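 Extracted protein, cell-free; 1 h incubation after dosing; AlphaLISA chemiluminescence binding readout. DMSO = baseline/neg ctrl; signal loss = activity. Primary: duplicate, 25 uM; secondary: conc. series on actives.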
human Thyroid Receptor Alpha (TRa), THRA (gene 7067), sequence (P10827 whole entry, looked up): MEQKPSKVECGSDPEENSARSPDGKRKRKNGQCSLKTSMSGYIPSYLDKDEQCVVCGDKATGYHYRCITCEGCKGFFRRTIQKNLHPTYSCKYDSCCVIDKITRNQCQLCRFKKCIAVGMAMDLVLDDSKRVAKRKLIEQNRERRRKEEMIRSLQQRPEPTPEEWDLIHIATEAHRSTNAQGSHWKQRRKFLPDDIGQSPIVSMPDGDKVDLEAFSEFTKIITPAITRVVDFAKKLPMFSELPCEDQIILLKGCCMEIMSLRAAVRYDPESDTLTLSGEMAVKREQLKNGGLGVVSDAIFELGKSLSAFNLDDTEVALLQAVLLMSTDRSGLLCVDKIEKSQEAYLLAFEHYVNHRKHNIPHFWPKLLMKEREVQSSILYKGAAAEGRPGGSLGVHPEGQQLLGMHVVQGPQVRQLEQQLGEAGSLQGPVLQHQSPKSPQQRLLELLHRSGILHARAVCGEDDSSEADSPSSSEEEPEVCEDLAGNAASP

The nature of test [5]: CCTE_Shafer_MEA_dev_firing_rate_mean: CCTE's Neural Network Formation Assay for Mean Firing Rate, Shafer Lab (AID 2284031). An outline of the steps: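 Rat primary cortical neurons were seeded on multielectrode arrays and treated from plating through day 12, with redosing at each feed. Spontaneous spiking was recorded four times; mean firing rate AUC was fitted downward against DMSO.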

A short description of test [6]: CCTE_Shafer_MEA_dev_per_burst_spike_percent: CCTE's Neural Network Formation Assay for Percent of Spikes in a Burst, Shafer Lab (AID 2284032). The essentials:
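Rat primary cortical neurons on 16-electrode MEA wells, dosed from plating day 0 for 12 days with renewal on DIV 5 and 9; spikes-in-bursts percentage averaged over bursting electrodes, collapsed as AUC across days 5, 7, 9, 12; loss direction versus DMSO.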

Test [7] in a line: CCTE_Shafer_MEA_dev_active_electrodes_number: CCTE's Neural Network Formation Assay for Number of Active Electrodes, Shafer Lab (AID 2284040; active = hit-call score of the fitted dose curve at least 0.9, where 1 is the maximum). An outline of the steps: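 Primary rat cortical neurons on 16-electrode MEA wells, exposed from day 0 through day 12 with compound renewed at DIV 5 and 9 feeds. Active electrodes (mean firing ≥5 spikes/min) counted at DIV 5, 7, 9, 12; trapezoidal AUC across days, loss-of-signal versus DMSO.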

A short description of test [8]: CCTE_Shafer_MEA_dev_burst_rate: CCTE's Neural Network Formation Assay for Burst Rate, Shafer Lab (AID 2284042). An outline of the steps:
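Developmental network assay measuring how 12-day exposure of rat cortical neuron cultures alters bursting on extracellular MEA recordings. Values are AUC of well-mean burst rate across four recording days, relative to DMSO vehicle.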

The nature of test [9]: CCTE_Shafer_MEA_dev_bursting_electrodes_number: CCTE's Neural Network Formation Assay for Number of Bursting Electrodes, Shafer Lab (AID 2284043; active = hit-call score of the fitted dose curve at least 0.9, where 1 is the maximum). An outline of the steps:
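Primary rat cortical neurons plated on 16-electrode MEA wells, exposed from day 0 with compound renewed at DIV 5 and 9. Electrodes bursting ≥1 burst per 2 min counted on days 5, 7, 9 and 12; trapezoidal AUC across days, fitted for loss versus DMSO.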

The nature of test [10]: CCTE_Shafer_MEA_dev_per_burst_interspike_interval: CCTE's Neural Network Formation Assay for Burst Interspike Interval, Shafer Lab (AID 2284044).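 Also: mean spike spacing inside bursts as AUC over recordings on days 5 7 9 12.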 The essentials: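 Neurons from rat cortex plated onto PEI-coated MEA wells with laminin […] at 1.5 x 10^5 cells/well, then treated from day 0. Media and compound fully replaced on DIV 5 and 9. Extracellular spontaneous firing recorded four times; interspike interval per burst summarised as AUC.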

Test [11] in a line: CCTE_Shafer_MEA_dev_burst_duration_mean: CCTE's Neural Network Formation Assay for Mean Burst Duration, Shafer Lab (AID 2284045). An outline of the steps:
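Primary rat cortical neurons on 48-well 16-electrode MEA plates, exposed from day 0 with renewal at DIV 5 and 9; spontaneous activity recorded on days 5, 7, 9, 12. Well-mean burst duration across bursting electrodes, collapsed as trapezoidal AUC; DMSO baseline.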

Test [12] can be described thus: CCTE_Shafer_MEA_dev_interburst_interval_mean: CCTE's Neural Network Formation Assay for Mean Interburst Interval, Shafer Lab (AID 2284046).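 Also: well-mean interburst interval of bursting electrodes as AUC over four recording days; curve fitted for decrease in interburst interval relative to DMSO.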 The essentials:
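Network formation assay in primary rat cortical cultures, exposed from DIV 0 to 12. Mean interburst interval per well, integrated as AUC over four recordings.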

A short description of test [13]: CCTE_Shafer_MEA_dev_inter_network_spike_interval_mean: CCTE's Neural Network Formation Assay for Mean Inter-network Spike Interval, Shafer Lab (AID 2284047). An outline of the steps:
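Compound was given at plating to primary rat cortical neurons and renewed with full medium changes on DIV 5 and 9. Extracellular activity was recorded on days 5, 7, 9, 12; AUC values were fitted for loss relative to DMSO control.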

A short description of test [14]: CCTE_Shafer_MEA_dev_network_spike_number: CCTE's Neural Network Formation Assay for Number of Network Spikes, Shafer Lab (AID 2284048). The essentials:
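Primary rat cortical neurons on PEI/laminin 48-well MEA plates, dosed from plating day 0 for 12 days, renewed at DIV 5 and 9. Network spike counts recorded DIV 5, 7, 9, 12, collapsed as trapezoidal AUC; DMSO baseline.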

A short description of test [15]: CCTE_Shafer_MEA_dev_network_spike_peak: CCTE's Neural Network Formation Assay for Mean Number of Electrodes in Network Spike, Shafer Lab (AID 2284049). An outline of the steps: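 Network-spike peak electrode count from recordings on days 5, 7, 9 and 12 was combined as trapezoidal area under the curve. Rat cortical cultures were treated continuously from plating, with compound renewed at each feed (DIV 5, 9); fits versus DMSO.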

A short description of test [16]: CCTE_Shafer_MEA_dev_spike_duration_mean: CCTE's Neural Network Formation Assay for Mean Spike Duration, Shafer Lab (AID 2284051).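 Also: mean network spike duration pooled as area under curve over DIV 5 to 12 recordings.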 An outline of the steps: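 With DMSO as baseline, loss of mean network spike duration was scored from extracellular recordings of rat cortical neurons on MEA plates. Exposure spanned plating to DIV 12; the four recording days were collapsed into one AUC value.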

A short description of test [17]: CCTE_Shafer_MEA_dev_network_spike_duration_std: CCTE's Neural Network Formation Assay for Standard Deviation of Network Spike Duration, Shafer Lab (AID 2284052).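 Also: area under curve of spike duration SD across recording days 5 to 12; hits are decreases in network spike duration SD versus DMSO vehicle.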 The essentials: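 Developing networks of rat cortical neurons were exposed over twelve days in vitro on 48-well MEA plates. Trapezoidal AUC of recordings (DIV 5–12) was analysed for signal loss relative to DMSO vehicle.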

Test [18] in a line: CCTE_Shafer_MEA_dev_per_network_spike_spike_number_mean: CCTE's Neural Network Formation Assay for Mean Number of Spikes in a Network Spike, Shafer Lab (AID 2284053). An outline of the steps:
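First, rat cortical cells (1.5 x 10^5/well) were seeded onto MEA wells; second, dosing began at plating and was refreshed on DIV 5 and 9; finally, network-spike spike counts across DIV 5–12 were summarized as AUC.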

Inconclusive results are not listed. Active and inactive are the calls of the source. The calls were made as follows, unless noted: active = hit-call score of the fitted dose curve at least 0.9, where 1 is the maximum; inactive = score below 0.9.

Retinoic acid receptor alpha (Homo sapiens), sequence (P10276 whole entry, looked up): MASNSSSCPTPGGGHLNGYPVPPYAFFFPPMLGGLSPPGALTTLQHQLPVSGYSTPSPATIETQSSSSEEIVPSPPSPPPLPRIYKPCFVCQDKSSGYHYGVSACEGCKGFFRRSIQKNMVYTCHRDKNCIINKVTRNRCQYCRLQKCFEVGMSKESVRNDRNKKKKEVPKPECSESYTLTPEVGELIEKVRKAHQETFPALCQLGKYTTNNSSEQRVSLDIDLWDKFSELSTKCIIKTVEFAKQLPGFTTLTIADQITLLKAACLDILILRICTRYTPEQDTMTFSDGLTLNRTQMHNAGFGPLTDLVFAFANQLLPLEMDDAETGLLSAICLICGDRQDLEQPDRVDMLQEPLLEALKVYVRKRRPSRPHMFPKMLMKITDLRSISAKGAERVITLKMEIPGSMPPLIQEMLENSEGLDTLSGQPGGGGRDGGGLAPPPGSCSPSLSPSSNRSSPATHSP
rat Neonicotinoid receptor (NNR), Chrna7 (gene 25302), sequence (Q05941 whole entry, looked up): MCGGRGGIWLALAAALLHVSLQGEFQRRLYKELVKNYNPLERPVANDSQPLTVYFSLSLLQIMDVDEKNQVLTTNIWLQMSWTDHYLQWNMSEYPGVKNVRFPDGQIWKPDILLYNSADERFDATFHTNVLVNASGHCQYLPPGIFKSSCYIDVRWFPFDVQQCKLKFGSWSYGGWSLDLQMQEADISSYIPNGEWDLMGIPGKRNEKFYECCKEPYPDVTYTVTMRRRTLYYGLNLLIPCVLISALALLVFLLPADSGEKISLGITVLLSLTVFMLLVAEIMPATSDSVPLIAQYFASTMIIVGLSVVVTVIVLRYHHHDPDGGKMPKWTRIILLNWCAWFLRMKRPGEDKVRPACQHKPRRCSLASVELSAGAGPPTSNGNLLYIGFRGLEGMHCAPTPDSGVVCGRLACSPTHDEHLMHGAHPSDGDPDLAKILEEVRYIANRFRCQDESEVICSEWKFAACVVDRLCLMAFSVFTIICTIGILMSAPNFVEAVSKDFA

`CC(C)(c1cc(Cl)c(O)c(Cl)c1)c1cc(Cl)c(O)c(Cl)c1`: the values for the AC50 in the test on SERPINA7 (gene 6906) and with TTR (gene 7276) were 8.77 µM (active) and 35.5 nM (active), respectively.
`O=C=Nc1ccccc1`: the AC50 (as a rule, the midpoint of the concentration-response curve, whichever way the signal moves) in test [1] is 9.8 µM (active).
Take `CCc1cc(C)cc(CC)c1-c1c(OC(=O)C(C)(C)C)n2n(c1=O)CCOCC2`: the AC50 in test [2] was 6.11 µM (active).
For the compound `COC(=O)COc1ccc(Cl)cc1Cl`, the AC50 in test [3] is 13.7 µM (active).
Regarding `CC1CCCC1.[C-]#[O+].[C-]#[O+].[C-]#[O+].[Mn]`, the compound was classed as inactive in [4], in test [5], in test [6], in test [7], in test [8] and in test [9]. Further, the result in [10], in test [11], in [12], in test [13], in test [14] and in test [15] was inactive. In addition, the result in [16], in test [17] and in [18] was inactive.

These data come from PubChem BioAssay (EPA / NIEHS).
